According to the supplement of paper PMC9262897, “Low-cost anti-mycobacterial drug discovery using engineered E. coli” (Nature Communications, 2022):
Where a name gives a salt, the structure may show the parent alone. ± gives the standard deviation of the averaged measurements.

Legend:
Test in all cases: growth (OD600 after 10 h); higher = more growth (less inhibition)
[1] = system: E. coli TESEC Alr+ wild-type control; details: compound 0.1 mM; raw OD600 reference: median of DMSO wells 0.241, cell-free background 0.041
Procedure: (§1)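 TESEC Mtb Alr E. coli, or the Alr+ wild-type control, in 384-well plates with Prestwick library compounds at 0.1 mM and 1% DMSO, across arabinose induction levels of 1E3 to 1E7 nM. Growth is read as OD600 after 10 h at 37 °C in triplicate biological replicates.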

E. coli TESEC Mtb Alr [2] = details: compound 0.1 mM
Procedure: as §1

E. coli TESEC Mtb Asd = details: compound 0.1 mM
Procedure: (§2)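 TESEC E. coli strains in which the native enzyme is deleted and replaced by arabinose-inducible Mtb Asd, DapB, CysH or TrpD, each grown in its selective medium. Strains were screened against the Prestwick library at 0.1 mM and 1% DMSO in 384-well format at low and high arabinose induction. Growth is read as OD600 after 10 h in triplicate.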

E. coli TESEC Mtb DapB = details: compound 0.1 mM
Procedure: as §2

[3] = system: E. coli TESEC Alr+ wild-type control; details: compound 0.1 mM; raw OD600 reference: median of DMSO wells 0.49, cell-free background 0.052
Procedure: (§3)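 TESEC Mtb Alr E. coli (ΔaraC ΔtolC ΔentC Δalr ΔdadX, arabinose-inducible Mtb Alr) or the Alr+ wild-type control strain, grown in defined M9-fructose medium without D-alanine in 96-well plates with Prestwick library compounds at 0.1 mM and 1% DMSO. Low Alr induction is 0.1 µM arabinose and high induction is 10 mM arabinose.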

E. coli TESEC Mtb Alr [4] = details: compound 0.1 mM; remark: listed apart in the source
Procedure: as §3

[5] = arabinose 1000 nM, raw OD600 reference: median of DMSO wells 0.294, cell-free background 0.041
[6] = arabinose 10000 nM, raw OD600 reference: median of DMSO wells 0.264, cell-free background 0.041
[7] = arabinose 100000 nM, raw OD600 reference: median of DMSO wells 0.201, cell-free background 0.041
[8] = arabinose 1000000 nM, raw OD600 reference: median of DMSO wells 0.193, cell-free background 0.041
[9] = arabinose 10000000 nM, raw OD600 reference: median of DMSO wells 0.146, cell-free background 0.041
[10] = arabinose induction (level): High, raw OD600 reference: median of DMSO wells 0.331, cell-free background 0.041
[11] = arabinose induction (level): Low, raw OD600 reference: median of DMSO wells 0.417, cell-free background 0.041
[12] = arabinose induction (level): High, raw OD600 reference: median of DMSO wells […], cell-free background 0.041
[13] = arabinose induction (level): Low, raw OD600 reference: median of DMSO wells 0.227, cell-free background 0.041
[14] = arabinose 100 nM, raw OD600 reference: median of DMSO wells 0.413, cell-free background 0.052
[15] = arabinose 10000000 nM, raw OD600 reference: median of DMSO wells […], cell-free background 0.052

Compound	growth [1]	growth (E. coli TESEC Mtb Alr [2]; [5])	growth (E. coli TESEC Mtb Alr [2]; [6])	growth (E. coli TESEC Mtb Alr [2]; [7])	growth (E. coli TESEC Mtb Alr [2]; [8])	growth (E. coli TESEC Mtb Alr [2]; [9])	growth (E. coli TESEC Mtb Asd; [10])	growth (E. coli TESEC Mtb Asd; [11])	growth (E. coli TESEC Mtb DapB; [12])	growth (E. coli TESEC Mtb DapB; [13])	growth [3]	growth (E. coli TESEC Mtb Alr [4]; [14])	growth (E. coli TESEC Mtb Alr [4]; [15])
Cc1cn([C@H]2C=C[C@@H](CO)O2)c(=O)[nH]c1=O [Stavudine]	0.163 ± 0.01	0.285 ± 0.023	0.158 ± 0.017	0.121 ± 0.0031	0.119 ± 0.0013	0.181 ± 0.0073	0.157 ± 0.013	0.158 ± 0.0091	0.192 ± 0.015	0.178 ± 0.0066	0.512 ± 0.037	0.417 ± 0.011	0.218 ± 0.012
NC(=O)c1cccnc1 [Nicotinamide]	0.2773 ± 0.0019	0.335 ± 0.0062	0.302 ± 0.0031	0.263 ± 0.014	0.238 ± 0.014	0.155 ± 0.0058	0.447 ± 0.0077	0.45 ± 0.033	0.214 ± 0.01	0.258 ± 0.043	0.509 ± 0.11	0.43 ± 0.024	0.453 ± 0.0089
N=C(N)N1CCc2ccccc2C1 [Debrisoquin sulfate]	0.237 ± 0.0047	0.288 ± 0.013	0.254 ± 0.0074	0.222 ± 0.036	0.174 ± 0.0076	0.147 ± 0.0083	0.373 ± 0.058	0.373 ± 0.027	0.209 ± 0.022	0.22 ± 0.039	0.567 ± 0.039	0.406 ± 0.01	0.334 ± 0.013
CCC[C@@H]1C[C@@H](C(=O)N[C@@H]([C@H]2O[C@H](SC)[C@H](O)[C@@H](O)[C@H]2O)[C@H](C)Cl)N(C)C1 [Clindamycin hydrochloride]	0.0527 ± 0.0012	0.048 ± 0.0007	0.04127 ± 0.0004	0.0497 ± 0.00055	0.04133 ± 0.00032	0.0496 ± 0.00085	0.0699 ± 0.0019	0.0715 ± 0.0033	0.0755 ± 0.0023	0.0766 ± 0.0063	0.0771 ± 0.0023	0.15 ± 0.014	0.0594 ± 0.0027
CC1CCc2cc(F)cc3c(=O)c(C(=O)O)cn1c23 (stereo not drawn) [Flumequine]	0.0491 ± 0.00083	0.04537 ± 0.00031	0.0396 ± 0.00065	0.0452 ± 0.0012	0.0416 ± 0.0004	0.04987 ± 0.00029	0.059 ± 0.0029	0.0732 ± 0.0099	0.0826 ± 0.0024	0.0692 ± 0.0075	0.0527 ± 0.00046	0.0543 ± 0.0034	0.05097 ± 0.00047
CCOC(=O)n1ccn(C)c1=S [Carbimazole]	0.239 ± 0.0029	0.297 ± 0.0079	0.27 ± 0.012	0.192 ± 0.0037	0.212 ± 0.0081	0.145 ± 0.0022	0.346 ± 0.079	0.284 ± 0.037	0.216 ± 0.011	0.239 ± 0.025	0.607 ± 0.05	0.424 ± 0.011	0.407 ± 0.0073
Clc1ccccc1C(c1ccccc1)(c1ccccc1)n1ccnc1 [Clotrimazole]	0.03967 ± 0.00012	0.04147 ± 0.00015	0.0452 ± 0.00099	0.0437 ± 0.0032	0.0467 ± 0.00068	0.0448 ± 0.0032	0.0468 ± 0.00044	0.0472 ± 0.0021	0.0469 ± 0.0008	0.0488 ± 0.0015	0.0507 ± 0.0011	0.07627 ± 0.0006	0.0569 ± 0.00059
NS(=O)(=O)c1cc2c(cc1C(F)(F)F)NC(Cc1ccccc1)NS2(=O)=O (stereo not drawn) [Bendroflumethiazide]	0.233 ± 0.0098	0.301 ± 0.0067	0.261 ± 0.0081	0.219 ± 0.015	0.162 ± 0.005	0.154 ± 0.0047	0.459 ± 0.046	0.451 ± 0.035	0.217 ± 0.017	0.268 ± 0.0034	0.487 ± 0.035	0.403 ± 0.012	0.298 ± 0.016
COc1ccc(C(Cl)=C(c2ccc(OC)cc2)c2ccc(OC)cc2)cc1 [Chlorotrianisene]	0.242 ± 0.0055	0.306 ± 0.018	0.2565 ± 0.0023	0.189 ± 0.013	0.208 ± 0.013	0.168 ± 0.049	0.281 ± 0.037	0.264 ± 0.019	0.232 ± 0.016	0.267 ± 0.0015	0.469 ± 0.025	0.443 ± 0.02	0.407 ± 0.019
CC=C(C)C(=O)OC1C(OC(C)=O)C2(CO)C(O)CC3(C)C(=CCC4C5(C)CCC(OC6OC(C(=O)O)C(OC7OC(CO)C(O)C(O)C7O)C(O)C6OC6OC(CO)C(O)C(O)C6O)C(C)(CO)C5CCC43C)C2CC1(C)C (stereo not drawn) [Beta-Escin]	0.289 ± 0.0075	0.333 ± 0.0081	0.24 ± 0.0056	0.366 ± 0.011	0.151 ± 0.0075	0.226 ± 0.01	0.271 ± 0.026	0.342 ± 0.048	0.329 ± 0.018	0.323 ± 0.0085	0.438 ± 0.02	0.438 ± 0.018	0.392 ± 0.011
CN1CCN(CC(=O)N2c3ccccc3C(=O)Nc3cccnc32)CC1 [Pirenzepine dihydrochloride]	0.242 ± 0.0032	0.269 ± 0.049	0.268 ± 0.013	0.193 ± 0.0071	0.177 ± 0.0037	0.148 ± 0.0028	0.28 ± 0.051	0.418 ± 0.034	0.19 ± 0.013	0.253 ± 0.038	0.531 ± 0.061	0.4155 ± 0.0034	0.334 ± 0.019
CC(=O)c1ccc(S(=O)(=O)NC(=O)NC2CCCCC2)cc1 [Acetohexamide]	0.253 ± 0.0047	0.284 ± 0.0099	0.242 ± 0.0032	0.191 ± 0.024	0.162 ± 0.0024	0.156 ± 0.0038	0.268 ± 0.082	0.455 ± 0.029	0.19 ± 0.0083	0.232 ± 0.024	0.526 ± 0.01	0.405 ± 0.0044	0.316 ± 0.0099
C1N2CN3CN1CN(C2)C3 [Methenamine]	0.245 ± 0.011	0.287 ± 0.0055	0.275 ± 0.0029	0.198 ± 0.025	0.226 ± 0.0064	0.14 ± 0.0044	0.345 ± 0.048	0.33 ± 0.051	0.204 ± 0.0098	0.218 ± 0.035	0.59 ± 0.14	0.41 ± 0.01	0.376 ± 0.0071
CCCCNc1ccc(C(=O)OCCOCCOCCOCCOCCOCCOCCOCCOCCOC)cc1 [Benzonatate]	0.241 ± 0.0078	0.279 ± 0.0063	0.252 ± 0.011	0.217 ± 0.0091	0.148 ± 0.006	0.157 ± 0.0052	0.245 ± 0.012	0.405 ± 0.0093	0.17 ± 0.017	0.206 ± 0.036	0.444 ± 0.033	0.407 ± 0.012	0.264 ± 0.12
CN(C)CCc1c[nH]c2ccc(Cn3cncn3)cc12 [Rizatriptan benzoate]	0.24 ± 0.0036	0.2899 ± 0.0026	0.258 ± 0.00081	0.198 ± 0.0062	0.213 ± 0.022	0.141 ± 0.006	0.337 ± 0.057	0.417 ± 0.051	0.193 ± 0.0065	0.211 ± 0.015	0.633 ± 0.061	0.408 ± 0.012	0.34 ± 0.0085
N[C@@H](C(=O)N[C@@H]1C(=O)N2C(C(=O)O)=C(Cl)CC[C@H]12)c1ccccc1 [Loracarbef]	0.251 ± 0.0037	0.318 ± 0.0031	0.224 ± 0.0093	0.211 ± 0.024	0.175 ± 0.0071	0.151 ± 0.0052	0.362 ± 0.016	0.411 ± 0.0062	0.226 ± 0.017	0.234 ± 0.014	0.529 ± 0.067	0.0487 ± 0.0051	0.324 ± 0.024
